Rows were chosen to be rich in hits. Some 3.3% of all compounds tested hit in one or more screens of this group.
Mcl1-Bid inh: Mcl-1/Bid binding inhibitors, primary screen, biochemical, TR-FRET, 1536-well; TR-FRET Mcl-1/Bid-Dy647 peptide binding; inhibition, % at 21.7 µM; 0.97% of 220,000 active; AID 1021, 2008;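 active = compounds that cut the binding signal by more than half at the single screening dose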;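 note: His-tagged Mcl-1 with europium anti-His antibody binding Bid BH3 peptide; 0% = Mcl-1 plus peptide wells and 100% = peptide-only wells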
14-3-3 Bad inh: inhibitors of 14-3-3 zeta/Bad binding, primary screen, biochemical, TR-FRET, bovine 14-3-3 zeta. TR-FRET 14-3-3zeta/Dy647-pBad peptide displacement, 1 h. inhibition, % at 21.7 µM. 0.71% of 220,000 active. AID 781, 2007;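 active = inhibition above about 70%, limit read from the data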;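 note: 0% = full 14-3-3 plus peptide FRET controls and 100% = background without 14-3-3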
NCF1 inh: p47phox/p22phox peptide binding inhibitors, primary screen, biochemical, uHTS, NADPH oxidase regulatory subunit | AID 1274, 2008 | inhibition, % at 24.7 µM | fluorescence polarization, 2 h | 0.53% of 220,000 active;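 note: 0% = p47phox with labelled peptide and 100% = labelled peptide alone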
Target sequence (P14598 whole entry, looked up): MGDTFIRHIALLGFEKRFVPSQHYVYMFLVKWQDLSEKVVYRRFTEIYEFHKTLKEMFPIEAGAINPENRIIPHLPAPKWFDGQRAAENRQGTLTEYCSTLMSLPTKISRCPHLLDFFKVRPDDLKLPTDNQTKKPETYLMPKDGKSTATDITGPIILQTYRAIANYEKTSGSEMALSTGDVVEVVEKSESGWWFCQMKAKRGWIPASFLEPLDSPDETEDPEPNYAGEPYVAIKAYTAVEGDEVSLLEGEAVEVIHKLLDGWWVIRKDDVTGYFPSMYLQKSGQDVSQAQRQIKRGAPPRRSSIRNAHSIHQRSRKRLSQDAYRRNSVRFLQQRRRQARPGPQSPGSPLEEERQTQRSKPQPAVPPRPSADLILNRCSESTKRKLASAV
Mcl1-Noxa inh: Mcl-1/Noxa binding inhibitors, primary screen, biochemical, TR-FRET, 1536-well; Induced myeloid leukemia cell differentiation protein Mcl-1 (Homo sapiens), Q07820; TR-FRET Mcl-1/Noxa peptide binding, 2 h; inhibition, % at 21.7 µM; 1.5% of 220,000 active;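 active = compounds that cut the protein-peptide binding signal by more than 50% relative to plate controls in a single-dose test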;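 note: His-tagged Mcl-1 with rhodamine Noxa BH3 peptide and terbium anti-His antibody; 0% = Mcl-1 plus Noxa peptide wells and 100% = peptide-only wells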
Bim-Mcl-1: inhibitors of Bim peptide binding to Mcl-1, primary screen, biochemical, bead-based flow cytometry, multiplex; Bim peptide-Mcl-1 binding; inhibition, % at 10 µM; 0.1% of 190,000 active; in the data active = inhibition above about 40%;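 note: 0% = no compound tracer wells and 100% = peptide blocker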
eIF4E 4G PPI: eIF4E–eIF4G protein interaction inhibitors, primary screen, biochemical, uHTS, TR-FRET, eIF4GI fragment; inhibition, % at 21.7 µM; TR-FRET eIF4E-eIF4GI(517-606) binding, 2 h; 0.37% of 220,000 active; AID 782, 2007; Eukaryotic translation initiation factor 4E (Mus musculus) + Eukaryotic translation …;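 note: 0% = full FRET control wells and 100% = background wells lacking eIF4GI fragment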
The depositor's hits bear a star; . = no result shown; ! = not confirmed by another sample; [ ] = another dose, or the depositor's remark.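 Rule for the calls, unless noted: active = inhibition above about 30% (limit read from the data); inactive = the rest.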

SMILES	Mcl1-Bid inh	14-3-3 Bad inh	NCF1 inh	Mcl1-Noxa inh	Bim-Mcl-1	eIF4E 4G PPI
Cn1cnc([N+](=O)[O-])c1Sc1ccc([N+](=O)[O-])cc1	-22	2	4	-23	0	1
COCCN1Cc2cc(=O)n3c([nH]c4ccccc43)c2C1=N	-40	-5	-9	19	2	3
Fc1ccccc1N1CCN(Cc2c(F)cccc2F)CC1	-35	60	-6	11	0	0
CCC(=NCCC(c1ccccc1)c1ccccc1)c1c(O)[nH]c(=O)[nH]c1=O	-22	-3	-11	-13	-2	19
CCOc1ccc(-n2c(-c3ccoc3)nc3ccccc3c2=O)cc1	96*	1	-6	-7	-1	5
Cc1cccc(N2CCc3c2nc2ccccc2c3N)c1	26	78*![fluorescence artefact?]	8	31	0	94*![fluorescence artefact?]
COc1ccc(C(=O)OC2CC[C@@]3(C)C4CCC5[C@]6(O)CC(O)[C@@]7(O)C(CN8CC(C)CCC8[C@@]7(C)O)[C@]6(O)C[C@@]53O[C@]24O)cc1OC (stereo partly specified)	12	-3	-2	6	.	6
COc1cccc(C2(O)CCSCC2CN(C)C)c1 (stereo unspecified)	-18	-16	5	6	-3	-4
OCC[n+]1c2ccccc2nc2ccc(N3CCOCC3)cc21	-27	-50	155*	27	.	-21
COC(=O)c1ccc(CN2CCN(Cc3ccccc3)CC2)cc1	2	76*	-4	10	5	12
CSc1ncc(/C=C2/C(=O)NC(=O)N(c3ccc(C)cc3)C2=O)cn1	-51	-3	-3	19	-2	-1
CCC(=NC(C)c1ccccc1)c1c(O)[nH]c(=O)[nH]c1=O (stereo unspecified)	90*	-1	-5	-9	.	-5
CCCCCc1nc2c(c(=O)c3ccccc3n2C)c(=O)n1C1CCCCCC1	54*	24	17	25	-4	15
C[N+]1(C)[C@@H]2CC[C@H]1CC(OC(=O)C(CO)c1ccccc1)C2 (stereo partly specified)	-14	-3	-10	13	-4	-1
CN(C)CP(=O)(O)CN(C)C=O	-40	91*	-3	-20	2	11
O=C1NC(=O)N(c2cccc(Br)c2)C(=O)/C1=C/c1ccsc1	-16	-13	-32	35	-2	4
COC(=O)C1=Nc2ccccc2/C1=C\c1c(O)n(-c2cc(OC)ccc2OC)c(=O)[nH]c1=O	23	40	-56	65*	1	9
COc1ccc(CN2CCN(c3ccccc3F)CC2)cc1O	81*	58	-3	27	0	-1
COc1cccc(/C=C2\N=C(c3cncc(Br)c3)OC2=O)c1	3	2	14	14	-7	-1
COc1ccccc1N1CCN(Cc2ccc(F)cc2)CC1	-11	-6	5	0	0	1
Cc1ccc(N2C(=O)NC(=O)/C(=C/c3ccoc3)C2=O)cc1	-80	75*	-45	77*	.	35*
Fc1ccccc1N1CCN(Cc2ccc3c(c2)OCO3)CC1	48	77*	2	33	-3	-9
Cc1ccc(N2C(=O)NC(=O)/C(=C\c3cnc(-c4ccccc4)nc3)C2=O)cc1	-10	13	-49	75*	3	3
CN1C2CCC1CC(=NO)C2	-12	-1	1	3	0	1
Cc1ccccc1-n1c(O)c(/C=C2/C(c3ccccc3)=Nc3ccccc32)c(=O)[nH]c1=O	-33	-1	-62	7	0	12
C[N+]1(C)C2CCC1CC(OC(=O)C(CO)c1ccccc1)C2 (stereo unspecified)	-14	91*	-8	21	0	3

Assay outcomes as filed in PubChem.
